The campaign covered roughly 370,000 compounds. About 4,700 (1.3%) were called active. Many of the other results were omitted from the sample, so actives are more common in it than they were. Values without a mark were called inactive.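 The calls were made as follows: active = inhibition above the plate cutoff, the mean of all test compounds on that plate plus 3 SD (cut at about 35% in these data); inactive = the rest.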
assay: binders of r(CAG) RNA repeats, primary screen, biochemical, fluorescence (AID 651821); settings: r(CAG) RNA repeat, TO-PRO-1 dye displacement fluorescence; at 3 µM; stronger effect = higher value;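 also: 0% = DMSO alone and 100% = 100 µM mitoxantrone as full dye displacement; higher means more dye released from RNA so lower well fluorescence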

Row | Compound | inhibition
1 | C=CCc1ccc(OCC(O)CN2CCN(Cc3ccccc3)CC2)c(OC)c1 (stereo not drawn) | -8.04%
2 | CCC(=O)Nc1ccc2c(c1)C(=O)N(C)[C@@H]1CC[C@@H](CC(=O)NCCc3ccccc3)O[C@H]1CO2 | 0.85%
3 | COc1ccc(C(=O)Nc2cccc(/C=C(/CCC(=O)O)c3nc4ccccc4s3)c2)cc1 | 71.7% (active)
4 | CCc1nnc(NS(=O)(=O)c2ccc(NC(=O)c3cccc(OC(F)(F)C(F)F)c3)cc2)s1 | 72.6% (active)
5 | COc1ccc(OC)c(-n2cc3c(=O)n(C)c(=O)n(C)c3c2)c1 | 2.65%
6 | O=C(COC(=O)/C=C/c1cccc(Cl)c1)NCc1cccs1 | -1.04%
7 | CCOc1ccc(OCCSc2nc3ccccc3n2CC(=O)O)cc1 | 7.86%
8 | COC(=O)C1=C(C)N(Cc2cccc(C(F)(F)F)c2)C(=NCc2ccccc2)NC1c1ccccc1C(F)(F)F (stereo not drawn) | 4.41%
9 | COC(=O)[C@]12C[C@H](CC(=O)NCc3cccc4ccccc34)C(=O)N(CCc3ccc(OC)c(OC)c3)C1=C[C@H](C1CCCC1)O[C@@H]2C | 6.55%
10 | O=C(NC1CCC1)c1ccc(C#CC2CC2)cn1 | 4.07%
11 | Clc1cccc2c1C1CC2CCN1Cc1ccccc1 (stereo not drawn) | 1.58%
12 | COc1ccc(CN2C(=O)C(C)S/C2=N/N=C/c2ccco2)cc1 (stereo not drawn) | 0.84%
13 | Cc1nc(C(F)(F)F)ccc1C(=O)N1CCC1(C)C(=O)NS(=O)(=O)c1ccccc1 (stereo not drawn) | 4.76%
14 | Cc1cc2nc(-c3ccc(F)cc3)c(Cc3ccsc3)n2c(C)c1Br | 5.76%
15 | CC(C)CNc1cccc2c1S(=O)(=O)N[C@H](CC(C)C)CO2 | -1.29%
16 | CCOC(=O)C(=O)N(Cc1ccccc1)c1ccccc1C(=O)Nc1cc(OC)ccc1OC | -0.13%
17 | O=S1(=O)CC(N2CCN(CCO)CC2)CN1Cc1cn(Cc2cccc(Cl)c2)nn1 (stereo not drawn) | 1.81%
18 | CC(Sc1ncnc2c1cnn2-c1ccccc1)C(=O)Nc1ccc(N2CCOCC2)cc1 (stereo not drawn) | 5.83%
19 | O=C1C2C3C=CC(C3)C2C(=O)N1c1ccc(S(=O)(=O)Nc2nccs2)cc1 (stereo not drawn) | 0.76%
20 | COc1ccc(-c2cc(=O)oc3cc(OCC(=O)N[C@@H](Cc4c[nH]c5ccccc45)C(=O)O)ccc23)cc1 | 55.5% (active)

Row | Compound | inhibition
21 | CCOC(=O)C1=C(C)NC2=C(C(=O)CC(C)(C)C2)C1c1ccc2c(c1)OCO2 (stereo not drawn) | 1.3%
22 | O=c1ccc2c(-c3ccccc3S(=O)(=O)O)c3ccc(O)c(O)c3oc-2c1O | 66.8% (active)
23 | Cc1ccccc1S(=O)(=O)N1[C@@H](c2cccc(Cl)c2)C(C(=O)O)=CC[C@H]1c1ccc(Cl)cc1 | 81.4% (active)
24 | c1ccc(CN=C2Nc3ccccc3CS2)nc1 | -3.75%
25 | COc1ccc(-c2ccccc2C2Cc3nnccc3CN2C(=O)Nc2ccccc2)cc1 (stereo not drawn) | 8.81%
26 | CCCCN(C(C)=O)c1ccc2c(c1)C1CC2CCN1Cc1ccccc1 (stereo not drawn) | -3.96%
27 | O=C(CCC1CCN(C(=O)c2cccc(Cl)c2F)CC1)Nc1ccccc1 | -5.06%
28 | O=C(COc1ccccc1Cl)Nn1cnnc1 | 2.37%
29 | O=C(COC(=O)c1ccc2ncsc2c1)Nc1ccc(Cl)cc1 | 7.21%
30 | COc1ccc(C2=CN(Cc3ccccc3)C(c3ccc(OC)cc3)CC2=O)cc1 (stereo not drawn) | 2.54%
31 | Cc1nnc(NC(=O)Nc2ccc(Cl)c(Cl)c2)s1 | 41.7% (active)
32 | COc1ccc(C(=O)C(C)OC(=O)c2cccc(S(=O)(=O)Nc3c(C)n(C)n(-c4ccccc4)c3=O)c2)cc1 (stereo not drawn) | 7.06%
33 | COc1ccnc(C(=O)N2CCC(Oc3cccnc3)CC2)c1 | 2.96%
34 | COC(=O)c1ccc(CSc2nnc(NC(C)C)s2)cc1 | -4.56%
35 | COc1ccc(/C=C(/NC(=O)c2ccco2)C(=O)Nc2ccc(C(C)=O)cc2)cc1 | 1.57%
36 | O=C(CCCCCN1C(=O)C2C3C=CC(C3)C2C1=O)Nc1ccccc1 (stereo not drawn) | -0.35%
37 | COc1ccc(-n2c(COc3ccccc3)nnc2SCC(=O)Nc2ccc3c(c2)OCO3)cc1 | 3.35%
38 | Cc1cc(C)cc(NC(=O)N2CCC(N(C)CCC(C)C)CC2)c1 | 3.3%
39 | O=C(NN=Cc1ccco1)C(=O)Nc1ccc(Cl)c([N+](=O)[O-])c1 | 6.16%
40 | C#CCNC(=O)C[C@H]1C[C@@]2(C(=O)OC)C(=C[C@H](C(C)C)O[C@@H]2C2CC2)N(Cc2ccco2)C1=O | -0.82%

Row | Compound | inhibition
41 | COc1ccc(-n2c(COc3ccc(C)cc3)nnc2SCC(=O)Nc2ccc(Oc3ccccc3)cc2)cc1 | 5.38%
42 | CCCCCCCCN1C(=O)[C@@H](CC(=O)NCCCC)C[C@@]2(C(=O)OC)C1=C[C@H](C(C)(C)C)O[C@@H]2C | 0.05%
43 | Cc1cc(C)cc(OCC(=O)Nc2ccc(N3CCOCC3)cc2N2CCOCC2)c1 | -4.13%
44 | COC(=O)c1ccc(NC(=O)c2ccccc2NS(=O)(=O)c2ccccc2)cc1 | 74.1% (active)
45 | Cc1ccc(SC(CC(=O)c2ccc(C(C)(C)C)cc2)C(=O)O)cc1 (stereo not drawn) | 42.9% (active)
46 | CCc1nnc(NC(=O)CSc2nnnn2-c2cccc(C(C)=O)c2)s1 | -0.71%
47 | C=CCN1C(=O)[C@@H](CC(=O)N2CCN(C(=O)c3ccco3)CC2)[C@]2(C(=O)OC)CCCCC=C12 | 7.73%
48 | COc1ccc(N2CCN(CCNS(=O)(=O)c3ccc([N+](=O)[O-])cc3)CC2)cc1 | 0.28%
49 | CCC(NC(=O)C1C2C=CC3(CN(Cc4ccccc4)C(=O)C13)O2)c1ccccc1 (stereo not drawn) | 0.21%
50 | Cc1cc(OC(=O)NCCc2ccc(F)cc2)ccc1F | 1.32%
51 | COc1ccc(NC(=O)c2cn(-c3ccccc3)nc2SC)cc1 | 5.53%
52 | CC(C)OC(=O)c1ccc(COc2ccc3ccc(=O)oc3c2)o1 | -0.52%
53 | Cc1ccccc1OCC(=O)Nc1nnc(S(=O)(=O)N2CCCC2)s1 | 37.6% (active)
54 | Cc1ccc(CNC(=O)C2CCN(S(=O)(=O)c3ccc4nc5c(c(C(=O)O)c4c3)CC(C)CC5)CC2)cc1 (stereo not drawn) | 51.8% (active)
55 | COc1ccc(Cn2cc(CN3[C@@H](CC(C)C)COc4cc(Br)ccc4S3(=O)=O)nn2)cc1 | 2.72%
56 | CSc1ccc(Oc2cccc3c2S(=O)(=O)N([C@H](C)c2ccccc2)C[C@@H](COCc2ccccc2)O3)cc1C | 5.63%
57 | O=C(NNC(=S)NC(=O)c1cn(-c2ccccc2)nc1-c1ccccc1)c1ccncc1 | 42.5% (active)
58 | CCn1c2ccccc2c2cc(NC(=O)CSc3nnc(-c4ccccc4)n3-c3ccc(C)cc3)ccc21 | 11.4%

From PubChem BioAssay AID651821 (The Scripps Research Institute Molecular Screening Center, 2012)
